Among the data in PubChem BioAssay (EPA / NIEHS) are AC50 and outcome values, retold here.

Inconclusive results are not listed. Where a structure was tested more than once in an assay, its records may differ in their call. Active and inactive are the calls of the source. The calls were made as follows, unless noted: active = hit-call score of the fitted dose curve at least 0.9, where 1 is the maximum; inactive = score below 0.9.

Read-out in assay [1]: Monokine induced gamma interferon (MIG), CXCL9 (gene 4283)
The assay is described as follows: BSK_SAg_MIG: BioMAP Diversity Plus: SAg Assay for Monokine induced gamma interferon (MIG) Biomarker Activity (AID 2283092). The note with it: primary human HUVEC with PBMC; actives raise or lower the signal. An outline of the steps: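 Measures CXCL9 protein by ELISA in a human vascular primary-cell co-culture (umbilical vein endothelium with PBMC) 24 h after chemical addition. Activity is scored up or down from the DMSO control.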

The nature of assay [2]: BSK_SAg_PBMCCytotoxicity: PBMC Cytotoxicity Assessment in the BioMAP Diversity Plus: SAg Assay (AID 2283093).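 Also: PBMC viability measured as Alamar Blue reduction fluorescence at 546/580 nm; fitted both ways against DMSO so a hit may be loss or gain of signal.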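 As to AC50: PBMC superantigen activated with SEB plus TSST-1 one hour after compound addition.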 The conditions noted are these: primary human HUVEC with PBMC. An outline of the steps:
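Alamar Blue reduction (6 h, ex/em 546/580 nm) read after 90 h culture of PBMC pre-dosed 1 h then stimulated with SEB plus TSST-1, 20 ng/mL each. Gain or loss of signal fitted relative to DMSO.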

Read-out in assay [3]: Interleukin-8 (IL8), CXCL8 (gene 3576)
The assay is described as follows: BSK_SAg_IL8: BioMAP Diversity Plus: SAg Assay for Interleukin-8 (IL8) Biomarker Activity (AID 2283094). The note with it: primary human HUVEC with PBMC; actives raise or lower the signal. In short, it runs like this:
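HUVEC/PBMC co-culture, 24 h post-dose; IL-8 by ELISA. Gain or loss of signal fitted bidirectionally vs DMSO baseline.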

Assay [4] is described as follows: BSK_SAg_Proliferation: Cell Proliferation Assessment in the BioMAP Diversity Plus: SAg Assay (AID 2283095).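 Also: relative cell number as total protein by SRB absorbance in sub-confluent culture.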 The note with it: primary human HUVEC with PBMC. In short, it runs like this: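 HUVEC/PBMC co-culture, 96-well. TCA-fixed (10%), 0.1% SRB stain, A560 at 96 h. Protein content used as viability readout; bidirectional fitting vs DMSO control.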
Assay [5] is described as follows: BSK_SAg_SRB: Viability Assessment in the BioMAP Diversity Plus: SAg Assay (AID 2283096).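 Also: cells read one day after compound addition; hits may be either gain or loss of signal compared with DMSO.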 The conditions noted are these: primary human HUVEC with PBMC. An outline of the steps: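 SRB absorbance at 560 nm served as the viability read-out. Cells (HUVEC plus peripheral blood mononuclear cells) were TCA-fixed and stained 24 h post-dosing; activity fitted in both directions against DMSO controls.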

Assay [6] has as its target human CYP19A1, CYP19A1 (gene 1588) (UniProt P11511). As to the kind of experiment: NVS_ADME_hCYP19A1: NovaScreen (NVS) CYP450-related Enzyme Activity (ADME) Assay for human CYP19A1 (AID 2283098; active = hit-call score of the fitted dose curve at least 0.9, where 1 is the maximum;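 as to AC50: potency for inhibitors seen as loss of fluorescent enzyme signal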). An outline of the steps:
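Primary testing was in duplicate at a single 10 uM concentration, with actives followed up in concentration-response series. Fluorescence read-out of recombinant enzyme activity at 0.5 h, cell-free. Acetonitrile was the negative-control baseline.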

Assay [7] addresses human CYP1A1, CYP1A1 (gene 1543) (UniProt P04798). The assay is described as follows: NVS_ADME_hCYP1A1: NovaScreen (NVS) CYP450-related Enzyme Activity (ADME) Assay for human CYP1A1 (AID 2283100; active = hit-call score of the fitted dose curve at least 0.9, where 1 is the maximum). In short, it runs like this:
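Recombinant CYP1A1 with a fluorogenic substrate, cell-free, read 1 h after dosing; acetonitrile as negative control. Single-concentration screen at 10 uM in duplicate, then concentration-response up to 20 uM for chemicals meeting ~30% inhibition threshold.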

In assay [8] the target is human CYP1A2, CYP1A2 (gene 1544) (UniProt P05177). As to the kind of experiment: NVS_ADME_hCYP1A2: NovaScreen (NVS) CYP450-related Enzyme Activity (ADME) Assay for human CYP1A2 (AID 2283102; active = hit-call score of the fitted dose curve at least 0.9, where 1 is the maximum;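 as to AC50: potency for inhibition since loss of fluorescence marks reduced CYP1A2 activity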). In short, it runs like this:
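Recombinant human CYP1A2 from insect cells, cell-free, fluorogenic substrate; read 0.5 h after dosing with loss of fluorescence signal indicating inhibition. Primary screen in duplicate at 10 uM, acetonitrile as negative control.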

For assay [9], the target named is human CYP2A6, CYP2A6 (gene 1548) (UniProt P11509). As to the kind of experiment: NVS_ADME_hCYP2A6: NovaScreen (NVS) CYP450-related Enzyme Activity (ADME) Assay for human CYP2A6 (AID 2283099; active = hit-call score of the fitted dose curve at least 0.9, where 1 is the maximum). An outline of the steps:
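Recombinant human CYP2A6 expressed in insect cells, cell-free; fluorogenic substrate turnover read by fluorescence intensity 0.5 h after dosing. Primary screen 10 uM in duplicate, then concentration-response up to 20 uM; acetonitrile as negative control.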

The target in assay [10] is human CYP2B6, CYP2B6 (gene 1555) (UniProt P20813). As to the kind of experiment: NVS_ADME_hCYP2B6: NovaScreen (NVS) CYP450-related Enzyme Activity (ADME) Assay for human CYP2B6 (AID 2283101; active = hit-call score of the fitted dose curve at least 0.9, where 1 is the maximum). In short, it runs like this: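 Recombinant protein, specific fluorescent substrate, read at 1 h post-dosing. Primary: single 10 uM, duplicate; follow-up: concentration series. Activity = signal loss vs acetonitrile baseline, with positive and negative controls on every plate.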
Chain of human CYP2B6, CYP2B6 (gene 1555) (P20813 whole entry, looked up): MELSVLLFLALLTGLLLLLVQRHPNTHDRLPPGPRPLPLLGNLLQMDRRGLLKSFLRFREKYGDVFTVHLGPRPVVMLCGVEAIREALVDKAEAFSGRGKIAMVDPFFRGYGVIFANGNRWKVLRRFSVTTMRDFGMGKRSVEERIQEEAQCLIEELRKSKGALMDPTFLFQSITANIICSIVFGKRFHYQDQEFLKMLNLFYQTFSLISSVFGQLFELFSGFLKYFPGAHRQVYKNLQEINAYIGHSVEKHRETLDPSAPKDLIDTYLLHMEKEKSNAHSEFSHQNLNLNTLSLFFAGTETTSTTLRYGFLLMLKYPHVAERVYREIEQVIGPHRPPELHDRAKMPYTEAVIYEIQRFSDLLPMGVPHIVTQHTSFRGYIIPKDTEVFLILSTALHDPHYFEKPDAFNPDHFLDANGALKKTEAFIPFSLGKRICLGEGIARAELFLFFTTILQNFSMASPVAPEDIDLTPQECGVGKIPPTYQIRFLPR

Chain of human CYP1A2, CYP1A2 (gene 1544) (P05177 whole entry, looked up): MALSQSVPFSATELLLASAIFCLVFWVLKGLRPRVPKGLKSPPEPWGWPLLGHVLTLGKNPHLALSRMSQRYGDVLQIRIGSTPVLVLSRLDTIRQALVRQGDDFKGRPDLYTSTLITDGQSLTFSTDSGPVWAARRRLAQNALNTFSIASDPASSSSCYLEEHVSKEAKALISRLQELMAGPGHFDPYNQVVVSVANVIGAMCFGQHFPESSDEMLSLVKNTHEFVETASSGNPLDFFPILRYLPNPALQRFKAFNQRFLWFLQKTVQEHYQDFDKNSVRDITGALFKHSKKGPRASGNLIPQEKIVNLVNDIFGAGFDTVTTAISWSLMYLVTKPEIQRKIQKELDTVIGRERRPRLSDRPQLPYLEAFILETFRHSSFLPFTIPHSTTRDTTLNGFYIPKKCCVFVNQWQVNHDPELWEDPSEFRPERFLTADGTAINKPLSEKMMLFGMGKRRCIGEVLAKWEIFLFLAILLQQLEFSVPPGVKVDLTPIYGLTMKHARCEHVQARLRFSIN
Chain of human CYP1A1, CYP1A1 (gene 1543) (P04798 whole entry, looked up): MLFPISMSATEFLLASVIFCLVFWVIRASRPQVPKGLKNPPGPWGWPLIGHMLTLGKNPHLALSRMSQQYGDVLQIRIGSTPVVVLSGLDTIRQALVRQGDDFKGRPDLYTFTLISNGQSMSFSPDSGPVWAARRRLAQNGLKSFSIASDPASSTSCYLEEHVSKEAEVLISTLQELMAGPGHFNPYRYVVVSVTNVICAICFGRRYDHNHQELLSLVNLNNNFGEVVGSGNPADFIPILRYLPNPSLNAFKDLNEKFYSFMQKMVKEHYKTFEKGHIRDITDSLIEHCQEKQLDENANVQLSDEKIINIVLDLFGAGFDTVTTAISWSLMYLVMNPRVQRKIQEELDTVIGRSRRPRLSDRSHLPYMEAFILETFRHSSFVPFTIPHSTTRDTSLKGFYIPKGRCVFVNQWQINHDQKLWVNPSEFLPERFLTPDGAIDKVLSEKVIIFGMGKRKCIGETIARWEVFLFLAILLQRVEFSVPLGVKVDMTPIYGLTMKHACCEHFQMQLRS
Chain of human CYP19A1, CYP19A1 (gene 1588) (P11511 whole entry, looked up): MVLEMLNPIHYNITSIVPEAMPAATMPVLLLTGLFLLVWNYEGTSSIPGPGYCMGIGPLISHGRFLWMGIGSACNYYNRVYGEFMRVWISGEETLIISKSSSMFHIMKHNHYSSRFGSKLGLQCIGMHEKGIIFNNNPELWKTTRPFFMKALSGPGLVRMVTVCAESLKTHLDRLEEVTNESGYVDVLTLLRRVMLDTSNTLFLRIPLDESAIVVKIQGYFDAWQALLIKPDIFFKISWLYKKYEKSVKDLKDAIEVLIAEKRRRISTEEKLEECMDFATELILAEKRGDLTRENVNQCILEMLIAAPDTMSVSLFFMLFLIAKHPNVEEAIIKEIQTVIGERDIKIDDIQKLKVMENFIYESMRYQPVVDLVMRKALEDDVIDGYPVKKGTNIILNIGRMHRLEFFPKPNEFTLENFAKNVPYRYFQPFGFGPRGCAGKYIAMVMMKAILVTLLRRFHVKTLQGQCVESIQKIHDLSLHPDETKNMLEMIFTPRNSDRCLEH
Chain of human CYP2A6, CYP2A6 (gene 1548) (P11509 whole entry, looked up): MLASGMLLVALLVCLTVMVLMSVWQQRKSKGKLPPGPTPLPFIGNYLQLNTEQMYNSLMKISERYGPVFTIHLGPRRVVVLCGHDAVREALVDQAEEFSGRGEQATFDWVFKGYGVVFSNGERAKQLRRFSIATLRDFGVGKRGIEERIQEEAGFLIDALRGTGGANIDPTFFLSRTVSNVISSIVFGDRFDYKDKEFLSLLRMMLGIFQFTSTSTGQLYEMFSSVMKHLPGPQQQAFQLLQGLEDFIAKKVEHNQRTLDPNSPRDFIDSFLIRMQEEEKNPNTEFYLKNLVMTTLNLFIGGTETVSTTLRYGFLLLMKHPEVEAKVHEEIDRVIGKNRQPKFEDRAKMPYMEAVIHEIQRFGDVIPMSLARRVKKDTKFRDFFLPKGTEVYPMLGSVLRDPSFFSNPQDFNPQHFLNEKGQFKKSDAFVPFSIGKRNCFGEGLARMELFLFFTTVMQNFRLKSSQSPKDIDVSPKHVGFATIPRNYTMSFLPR

In the case of `CC(=O)S[C@@H]1CC2=CC(=O)CC[C@]2(C)[C@H]2CC[C@@]3(C)[C@@H](CC[C@@]34CCC(=O)O4)[C@H]12`, the AC50 in assay [1] is 25.7 µM (active); in assay [2] it was 13.3 µM (active); in assay [3], 11.1 µM (active); in [4] it was 13.7 µM (active); in assay [5], 22.7 µM (active); in assay [6] it was 8.3 µM (active). Moreover, the outcome in assay [6] was inactive.

Turning to `CC(C)CCCCCCc1ccc(O)cc1`, the AC50 in assay [1] is 9.25 µM (active); in assay [2], 6.38 µM (active); in [3], 6.55 µM (active); in assay [4], 5.59 µM (active); in assay [5], 13.1 µM (active); in assay [7], 10.7 µM (active).

Turning to `Oc1ccc(C(c2ccc(O)cc2)C(Cl)(Cl)Cl)cc1`, the AC50 in assay [1] is 38.9 µM (active); in [2], 20 µM (active); in assay [3], 14.2 µM (active); in assay [4], 24.1 µM (active); in assay [5], 32.3 µM (active); in assay [7] it was 10 µM (active). For the same compound, the compound was called inactive in assay [6].

Turning to `COC(=O)c1cccc(C)c1S(=O)(=O)NC(=O)Nc1nc(OCC(F)(F)F)nc(N(C)C)n1`, the outcome in assay [1], in assay [2], in [3], in assay [4] and in assay [5] was inactive.

On to `C[C@]12C[C@H](O)[C@H]3[C@@H](CCC4=CC(=O)CC[C@@]43C)[C@@H]1CC[C@@H]2C(=O)CO`, for which the outcome in assay [1], in assay [2], in assay [3], in assay [4], in assay [5] and in assay [6] was inactive.

As for `c1ccc(Nc2ccccc2)cc1`, the result in assay [1], in assay [2], in assay [3], in [4] and in assay [5] was inactive.

Consider `CCOC(=O)[C@H](C)Oc1ccc(Oc2nc3ccc(Cl)cc3o2)cc1`, for which the result in [1], in assay [2], in assay [3], in assay [4], in assay [5] and in assay [8] was inactive.

Turning to `S=C([S-])NCCNC(=S)[S-].[Mn+2]`, the result in [1], in assay [5] and in assay [9] was inactive. The AC50 is 25.5 µM (active) in assay [2]; 30 µM (active) in assay [3]; 8.4 µM (active) in assay [4]; 1.11 µM (active) in assay [6]; 5.5 µM (active) in [8].

Turning to `C#CCOC(=O)[C@@H](C)Oc1ccc(Oc2ncc(Cl)cc2F)cc1`, the result in assay [1], in [2], in [3], in assay [4] and in [5] was inactive. Besides, the AC50 in assay [7] is 2.24 µM (active); in assay [10] it was 0.777 µM (active); in [8] it was 1.64 µM (active).

For `CCCN(CCC)C(=O)SCC`, the result in [1], in assay [2], in [3], in assay [4], in assay [5] and in assay [6] was inactive. Moreover, the AC50 in [6] was 0.652 µM (active).
